ROS inducer: ROS inducers in U2OS cancer cells, primary screen, cell-based, H2DCF-DA fluorescence; ROS induction (% of piperlongumine), % at 10 µM; 46,000 tested, 2% active; U2OS ROS induction; in the data active = ROS induction above about 79%, passing the limit was not always enough; inconclusive = no clear call, values can overlap the other calls
NOMO-1 viab: NOMO-1 AML cell viability reduction, primary screen, STK33 inhibitor project, CellTiter-Glo luminescence; NOMO-1 AML viability, 72 h; inhibition, % (concentration not given with the values); 37,000 tested, 7.5% active; in the data active = inhibition above about 80%; inconclusive = no clear call, values can overlap the other calls
PD-1 reverse act: activators reversing PD-1 mediated T-cell inhibition, primary screen, luminescence, primary human CD4 T cells, PD-L1 beads; CellTiter-Glo 96 h; activation, % (test concentration not listed); 29,000 tested, under 10 active; AID 2316, 2010; call rule not given here
Each line names hits and unclear results; the compound was inactive in the other large screens. This is one part of a sample in which hits are shown more often than they occur.

C[C@@H]1CN([C@@H](C)CO)C(=O)c2cc(NC(=O)Nc3cccc4ccccc34)ccc2O[C@@H]1CN(C)CC1CCCCC1	NOMO-1 viab 118
O=C(CN1C(=O)/C(=C/c2ccccc2F)Sc2ccccc21)N1CCN(c2ccc(F)cc2)CC1	none (no result: NOMO-1 viab, PD-1 reverse act)
CCOC(=O)c1cnc2cc(C(F)(F)F)ccc2c1N(C)Cc1ccccc1	none
CC1CCCC(NC(=O)c2ccc3c(SCC(=O)O)c4c(nc3c2)CCC4)C1C (centres undefined)	none (no result: NOMO-1 viab, PD-1 reverse act)
CSC1=N/C(=C\c2ccc(Br)cc2)C(=O)S1	NOMO-1 viab 130.6
O=C(O)C(Cc1ccsc1)c1ccccc1 (centres undefined)	none
S=C(c1cn(Cc2ccccc2)c2ccccc12)N1CCCCC1	none (no result: NOMO-1 viab, PD-1 reverse act)
C[C@@H]1CN([C@@H](C)CO)C(=O)c2cc(NC(=O)CCC(F)(F)F)ccc2O[C@@H]1CN(C)Cc1ccc(Cl)c(Cl)c1	NOMO-1 viab 93.2
CC(C)Sc1ccc2nnc(-c3ccccn3)n2n1	none (no result: NOMO-1 viab, PD-1 reverse act)
C[C@H](CO)N1C[C@H](C)[C@H](CN(C)C(=O)Nc2cccc3ccccc23)Oc2ccc(NC(=O)Cc3cn(C)c4ccccc34)cc2C1=O	NOMO-1 viab 88.2
C=CCn1c(SCc2ccccc2)nnc1-c1ccc2ncccc2c1	none (no result: NOMO-1 viab, PD-1 reverse act)
C[C@H]1CN([C@@H](C)CO)C(=O)Cc2cc(NC(=O)CCCCCC(=O)Nc3ccccc3N)ccc2O[C@H]1CN(C)Cc1ccc(Cl)c(Cl)c1	NOMO-1 viab 126.9
COc1ccc(-n2ccc(-c3ccccc3)nc2=S)cc1	none (no result: NOMO-1 viab, PD-1 reverse act)
C[C@@H]1CN([C@@H](C)CO)C(=O)c2cc(NC(=O)C3CCCCC3)ccc2O[C@@H]1CN(C)Cc1ccc(C(=O)Nc2ccccc2N)cc1	NOMO-1 viab 108.9
Cc1cc(Br)ccc1NC(=O)c1cc2c(s1)-c1ccccc1OC2	none (no result: NOMO-1 viab, PD-1 reverse act)
COc1ccc(-c2cc(C(=O)Nc3cc(Cl)ccc3OC)c3ccccc3n2)cc1	none (no result: NOMO-1 viab, PD-1 reverse act)
C[C@H]1CN([C@@H](C)CO)C(=O)c2cccc(NC(=O)c3ccc(-c4nccs4)cc3)c2O[C@H]1CN(C)Cc1ccccc1	none (no result: PD-1 reverse act)
CC(C)C[C@@H](NC(=O)OCC1c2ccccc2-c2ccccc21)C(=O)O	none (no result: PD-1 reverse act)
Cc1ccc(S(=O)(=O)NC(=O)NCC2CCN(C(=O)OC(C)(C)C)CC2)cc1	none (no result: NOMO-1 viab, PD-1 reverse act)
CC(c1ccncc1)N(CCN(C)C)C(=S)Nc1cc(F)cc(F)c1 (centres undefined)	none (no result: NOMO-1 viab, PD-1 reverse act)
C[C@H]1CN([C@@H](C)CO)C(=O)c2cc(NC(=O)CCCCCC(=O)Nc3ccccc3N)ccc2O[C@@H]1CN(C)Cc1ccncc1	none
CC1(C)CC[C@]2(C(=O)O[C@@H]3O[C@H](CO)[C@@H](O)[C@H](O)[C@H]3O)CC[C@]3(C)C(=CCC4[C@@]5(C)CC[C@H](OC6O[C@H](CO)[C@@H](O)[C@H](O[C@@H]7O[C@H](CO)[C@@H](O)[C@H](O)[C@H]7O)[C@H]6O)C(C)(C)C5CC[C@]43C)[C@@H]2C1 (some centres undefined)	none (no result: NOMO-1 viab, PD-1 reverse act)
C[C@@H]1CN([C@@H](C)CO)C(=O)c2cccc(NC(=O)Nc3ccc4c(c3)OCO4)c2O[C@H]1CN(C)Cc1ccc2c(c1)OCO2	NOMO-1 viab 93.0
CC1OC(OC2C(O)C(CO)OC(O[C@H]3CC[C@@]4(C)C(CC[C@]5(C)C4CC=C4C6CC(C)(C)CC[C@]6(C(=O)OC6OCC(OC7OCC(O)C(O)C7O)C(O)C6O)CC[C@]45C)C3(C)C)C2O)C(O)C(OC2OCC(O)(CO)C2O)C1O (some centres undefined)	NOMO-1 viab 121.7
O=C(Cc1ccc(-n2c(=S)[nH]c3ccccc3c2=O)cc1)NCCc1ccccc1	none (no result: NOMO-1 viab, PD-1 reverse act)
CC(Nc1cc(C)ccn1)=C(C#N)C#N	none (no result: NOMO-1 viab, PD-1 reverse act)
COc1ccc(N2CC(C(=O)OCC(=O)Nc3ccccc3C(F)(F)F)CC2=O)cc1 (centres undefined)	none (no result: NOMO-1 viab, PD-1 reverse act)
O=C(CN1C(C(=O)c2ccccc2)C(=O)c2ccccc2S1(=O)=O)c1ccccc1 (centres undefined)	none (no result: NOMO-1 viab, PD-1 reverse act)
Cc1noc(C)c1S(=O)(=O)N(C)C[C@H]1Oc2c(NC(=O)c3ccc(-c4nccs4)cc3)cccc2C(=O)N([C@H](C)CO)C[C@H]1C	ROS inducer 106.2
COc1ccc(-c2nc(C)c(CCNS(=O)(=O)c3ccc(Cl)s3)s2)cc1OC	none (no result: NOMO-1 viab, PD-1 reverse act)
C[C@@H]1O[C@@H](O[C@H]2[C@H](O[C@H]3CC[C@@]4(C)C(CC[C@]5(C)C4CC=C4C6CC(C)(C)CC[C@]6(C(=O)O)CC[C@]45C)[C@]3(C)CO)OC[C@H](O)[C@@H]2O)[C@H](O)[C@H](O)[C@H]1O (some centres undefined)	NOMO-1 viab 119.3
COc1ccc(CN(C)C[C@H]2Oc3ccc(NC(=O)Nc4ccc(C(F)(F)F)cc4)cc3CC(=O)N([C@H](C)CO)C[C@H]2C)cc1	NOMO-1 viab 127.0
CCOC(=O)N1CCC(n2c(SCC(=O)NC(C)CC)nc3ccccc3c2=O)CC1 (centres undefined)	none (no result: NOMO-1 viab, PD-1 reverse act)
COc1ccc(Nc2cc(C(F)(F)F)ccc2Cl)c(C(=O)O)c1	none (no result: NOMO-1 viab, PD-1 reverse act)
O=S1(=O)CC(N2CCCC2)c2ccccc21 (centres undefined)	none (no result: NOMO-1 viab, PD-1 reverse act)
CC(=O)Nc1ccc(Br)c(C(F)(F)F)c1	none
Cc1sc2nc(SCCC(C)C)nc(N)c2c1C	none (no result: NOMO-1 viab, PD-1 reverse act)
COc1ccc(NC(=O)Nc2cccc3c2O[C@@H](CN(C)Cc2ccc4c(c2)OCO4)[C@@H](C)CN([C@H](C)CO)C3=O)cc1	NOMO-1 viab 89
O=C(O)C1C2CCC(C2)C1C(=O)c1ccccc1 (centres undefined)	none
C[C@H](CO)N1C[C@H](C)[C@H](CN(C)Cc2ccccc2)Oc2c(NC(=O)Nc3ccc4c(c3)OCO4)cccc2C1=O	NOMO-1 viab 84.2
CSC1=N/C(=C\c2ccccc2C)C(=O)S1	none
Cc1oc(-c2cccc(Cl)c2)nc1CS(=O)(=O)CC(=O)NCc1ccccc1	none (no result: NOMO-1 viab, PD-1 reverse act)
COC(=O)c1ccc(CSc2n[nH]c(-c3ccccc3OC)n2)o1	NOMO-1 viab 114.4 (no result: ROS inducer, PD-1 reverse act)
C[C@@H]1CN([C@H](C)CO)C(=O)c2cccc(NC(=O)Nc3cccc4ccccc34)c2O[C@@H]1CN(C)Cc1ccc(C(=O)O)cc1	none
CCOC(=O)c1c(-c2ccccc2)oc2ccc(O)c(CSCC(=O)Nc3ccccc3)c12	NOMO-1 viab 126
CCCc1cc(=O)oc2cc(OC(C(=O)OCC)c3ccccc3)c(Cl)cc12 (centres undefined)	none (no result: NOMO-1 viab, PD-1 reverse act)
OCCN(CCO)c1nc(-c2ccccc2)nc2sc(-c3ccccc3)cc12	ROS inducer 116, NOMO-1 viab inconclusive
C[C@@H]1CN([C@H](C)CO)C(=O)Cc2cc(NS(C)(=O)=O)ccc2O[C@@H]1CN(C)Cc1ccc(C(F)(F)F)cc1	none
C[C@H]1CC[C@@H]2[C@@H](C(=O)c3c(O)c([C@]4(O)CC[C@@H](O)[C@H]5O[C@H]54)cn(O)c3=O)[C@@H](C)C=C[C@H]2C1	NOMO-1 viab 120.0
C[C@H]1CN([C@@H](C)CO)C(=O)c2cccc(NC(=O)Nc3ccc4c(c3)OCO4)c2O[C@@H]1CN(C)Cc1ccc(Cl)c(Cl)c1	NOMO-1 viab 90.6 (no result: PD-1 reverse act)
C[C@H](CO)N1C[C@H](C)[C@H](CN(C)Cc2ccc(C(=O)Nc3ccccc3N)cc2)Oc2ccc(NC(=O)CCN3CCOCC3)cc2CC1=O	NOMO-1 viab 138.0
COc1ccc(Cn2nnc3c(=O)[nH]c(C4CCCN(S(=O)(=O)c5ccccc5)C4)nc32)cc1 (centres undefined)	ROS inducer 139 (no result: NOMO-1 viab, PD-1 reverse act)
Cc1ccc2c(C)c(C(=O)Nc3sc4c(c3C(=O)NCC3CCCO3)CCC4)oc2c1 (centres undefined)	none (no result: ROS inducer, PD-1 reverse act)
C[C@@H]1CN([C@H](C)CO)C(=O)Cc2cc(NC(=O)Nc3cccc4ccccc34)ccc2O[C@@H]1CN(C)Cc1ccncc1	none
O=C(Oc1ccc2c(=O)c(-c3ccc(Cl)cc3)c(C(F)(F)F)oc2c1)c1ccco1	none (no result: NOMO-1 viab, PD-1 reverse act)
O=C(c1cccc(C(=O)N2CCc3ccccc32)c1)N1CCc2ccccc21	none (no result: NOMO-1 viab, PD-1 reverse act)
O=C(/C=C/c1ccco1)Nc1cccc2cccnc12	none (no result: NOMO-1 viab, PD-1 reverse act)

Screening results deposited in PubChem BioAssay by Broad Institute.
